Measurements published in PubChem BioAssay (Tox21).
Records with an inconclusive call do not appear. Entries that show only a call come without a potency. Active and inactive are the calls of the source. Calls follow the shape of the full dose curve.

Biological target: Beta-2 adrenergic receptor (Homo sapiens) (UniProt P07550)
Assay: Adrenergic beta2 receptor (ADRB2) small molecule agonists, cell-based qHTS assay (AID 1963593);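 also: CHO cells stably overexpressing human ADRB2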
Conditions: CHO-ADRB2 cells, cAMP HTRF, 30 min; series mostly up to 92.4 µM
Procedure, shortened: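 CHO cells stably over-expressing ADRB2 were plated overnight at 37C, then dosed with compounds plus a stimulation mix containing 100uM IBMX and 25uM Ro-20-1724 for 0.5hr at room temperature. cAMP was measured by HTRF competition, 1hr.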

Chain of Beta-2 adrenergic receptor (Homo sapiens) (P07550 whole entry, looked up): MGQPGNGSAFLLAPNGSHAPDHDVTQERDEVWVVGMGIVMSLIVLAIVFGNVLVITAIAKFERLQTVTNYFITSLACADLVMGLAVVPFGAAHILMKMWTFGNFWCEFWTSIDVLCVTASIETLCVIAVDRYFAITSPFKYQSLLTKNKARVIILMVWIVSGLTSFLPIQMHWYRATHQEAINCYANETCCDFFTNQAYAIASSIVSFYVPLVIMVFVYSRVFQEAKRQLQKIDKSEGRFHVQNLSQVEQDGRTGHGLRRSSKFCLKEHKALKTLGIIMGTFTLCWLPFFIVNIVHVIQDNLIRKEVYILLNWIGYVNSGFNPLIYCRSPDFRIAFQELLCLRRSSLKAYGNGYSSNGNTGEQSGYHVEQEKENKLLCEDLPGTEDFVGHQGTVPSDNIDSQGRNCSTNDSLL

Structure (SMILES) | Potency
CCOC(=O)c1ccccc1C(=O)OCC | inactive
ClC(Cl)=C(c1ccc(Cl)cc1)c1ccc(Cl)cc1 | inactive
O=C(O)C(Br)Br | inactive
O=C(O)c1ccccn1 | inactive
C=CCOC(N)=O | inactive
C1CN2CCC1CC2 | inactive
CCC[N+](=O)[O-] | inactive
Cc1ccc(N)cc1 | inactive
N#CCCCCC#N | inactive
Cc1ccc(N=C=O)cc1N=C=O | inactive
C=C(C)C#N | inactive
O=P(OCCCl)(OCCCl)OCCCl | inactive
Nc1ccc(Oc2ccc(N)cc2)cc1 | inactive
CCCCCON=O | inactive
Oc1ccccc1-c1ccccc1 | inactive
Clc1ccc(C(Cl)(Cl)Cl)cc1 | inactive
O=[N+]([O-])c1ccccc1 | inactive
CCCC(C)(COC(N)=O)COC(=O)NC(C)C (centres undefined) | inactive
O=C(O)C(F)(F)C(F)(F)C(F)(F)C(F)(F)C(F)(F)C(F)(F)C(F)(F)F | inactive
Cc1ccc(N)c(N)c1 | inactive
ClCCN1CCCC1 | inactive
O=C(NC(=O)c1c(F)cccc1F)Nc1cc(Cl)c(OC(F)(F)C(F)C(F)(F)F)cc1Cl (centres undefined) | inactive
CC1=C2[C@H]3OC(=O)[C@@H](C)[C@@H]3CC[C@@]2(C)C=CC1=O | inactive
Cc1ccccc1O | inactive
O=NN1CCOCC1 | inactive

Structure (SMILES) | Potency
C(=NC1CCCCC1)=NC1CCCCC1 | inactive
ClCc1ccccn1 | inactive
CCCCN=C=O | inactive
CC(C)OS(C)(=O)=O | inactive
O=C([O-])c1ccccn1.O=C([O-])c1ccccn1.O=C([O-])c1ccccn1.[Cr+3] | inactive
CCCCN(CC)C(=O)SCCC | inactive
CCCCCCCCCl | inactive
CCOC(=O)C1OC1(C)c1ccccc1 (centres undefined) | inactive
CNC(=O)Oc1c(C(C)(C)C)cc(C)cc1C(C)(C)C | inactive
Nc1nc(N)nc(Cl)n1 | inactive
N#CC(c1ccccc1)c1ccccc1 | inactive
Oc1cc(Cl)ccc1Cl | inactive
[O-][Cl+2]([O-])O | inactive
Cc1cnc[nH]1 | inactive
CC(C)C(=O)OCC(C)(C)C(OC(=O)C(C)C)C(C)C (centres undefined) | inactive
CN(C)C(=O)C(c1ccccc1)c1ccccc1 | inactive
CC(C)CCCCCOC(=O)c1ccccc1C(=O)OCCCCCC(C)C | inactive
Cc1cc(O)ccc1Cl | inactive
Nn1cnnc1 | inactive
COC(=O)NC(=S)Nc1ccccc1NC(=S)NC(=O)OC | inactive
Cc1cc(Cl)ccc1OC(C)C(=O)O (centres undefined) | inactive
COC(=O)Nc1cccc(OC(=O)Nc2cccc(C)c2)c1 | inactive
CN(C)N=O | inactive
Nc1ccc(Br)cc1 | inactive
CC(=O)C(C)(C)C | inactive

Structure (SMILES) | Potency
N#CN=C(N)N | inactive
COC(=O)c1c(C(F)F)nc(C(F)(F)F)c(C2=NCCS2)c1CC(C)C | inactive
[CH3][Sn]([Cl])([Cl])[Cl] | inactive
C=CCBr | inactive
CNC(=O)Oc1cccc2ccccc12 | inactive
CCCCC(CC)COC(=O)c1c(Br)c(Br)c(Br)c(Br)c1C(=O)OCC(CC)CCCC (centres undefined) | inactive
O=C(O)c1cc(Cl)ccc1Cl | inactive
BrC(Br)Br | inactive
CN(C)CCc1c[nH]c2cccc(OP(=O)(O)O)c12 | inactive
CC(C)CON=O | inactive
OCCSSCCO | inactive
BrCc1ccc(Br)cc1 | inactive
c1ccc(P(c2ccccc2)c2ccccc2)cc1 | inactive
Cc1cc(Cl)ccc1O | inactive
O=[N+]([O-])c1cc(Cl)ccc1Cl | inactive
O=NN1CCCCCCC1 | inactive
O=C(CCN1CC1)OCC(CO)(COC(=O)CCN1CC1)COC(=O)CCN1CC1 | inactive
CC1(C)CC(=O)CC(C)(C)N1[O] | inactive
CCCCOP(=O)(CCCC)OCCCC | inactive
CC1OC(C)OC(C)O1 (centres undefined) | inactive
CCCCOC(=O)c1ccccc1C(=O)OCCCC | inactive
O=[N+]([O-])c1ccc(CBr)cc1 | inactive
CCCCCCCCOC(=O)c1ccccc1C(=O)OCCCCCCCC | inactive
CCC(Br)(CC)C(=O)NC(N)=O | inactive
